Measured values as given in PubChem BioAssay.
The source made the active and inactive calls. Unless noted, how the calls were made is not given here.

Assays:
[1] = anti-His antibody binders, primary screen, artefact control for SMM control protein annotation, biochemical, small-molecule microarray, 635 nm fluorescence (AID 1128); conditions: anti-His Alexa647 antibody binding, higher = more signal;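 further: score merges feature fluorescence with signal-to-noise for each printed compound spot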
[2] = test system: Human papillomavirus type 1a E7 protein (residues 1-88); assay: HPV1a E7 small-molecule binders, primary screen, biochemical, small-molecule microarray, residues 1-88, 635 nm (AID 1129); conditions: small-molecule microarray binding, fluorescence 635 nm; higher = more signal
[3] = target: Focal adhesion kinase 1 (Homo sapiens) (UniProt Q05397); assay: small-molecule microarray binders of FAK, primary screen, biochemical, 635/667 nm fluorescence, BSA, DTT (AID 1130); conditions: PTK2 binding, 635 nm fluorescence, higher = more signal;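 further: composite of spot emission at 667 nm and signal to noise over triplicate slides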
[4] = test system: Fibrinogen (Alexa647-labelled); assay: fibrinogen binders on compound microarrays, profiling panel, artefact control for SMM control-protein annotation, biochemical, small-molecule microarray, 635/667 nm fluorescence (AID 1131); conditions: fibrinogen-A647 binding fluorescence, higher = more signal;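 further: z-score merges 667 nm fluorescence with per-spot signal-to-noise over triplicate slides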
[5] = target: Follistatin (Homo sapiens) (UniProt P19883); assay: follistatin binders on small-molecule microarrays, primary screen, biochemical, small-molecule microarray, 635/667 nm fluorescence (AID 1132); conditions: FST binding, 635 nm fluorescence, higher = more signal
[6] = target: Fibroblast growth factor 2 (Homo sapiens) (UniProt P09038); assay: FGF2 binders on small-molecule microarrays, primary screen, biochemical, small-molecule microarray, 635/667 nm fluorescence (AID 1133); conditions: small-molecule microarray binding, FGF2, fluorescence 635/667; higher = more signal
[7] = mitochondrial membrane potential change in A549 cells, profiling panel, cell-based, JC-1 fluorescence, basal, 24 h, 100 nL (AID 1138); conditions: higher = more signal;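 further: A549 lung adenocarcinoma cells under basal conditions with no added stimulus; test concentration not given here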
Lefty1 = Lefty1 binders on small-molecule microarrays, primary screen, biochemical, small-molecule microarray, 635/667 nm fluorescence (AID 1139); conditions: small-molecule microarray binding, fluorescence 635/667; higher = more signal
[8] = test system: wheat germ agglutinin (Triticum aestivum), Alexa647-labelled; assay: wheat germ agglutinin binders on compound microarrays, profiling panel, artefact control for SMM control-protein annotation, biochemical, small-molecule microarray, 635/667 nm fluorescence (AID 1140); conditions: WGA-A647 binding, 635 nm fluorescence, higher = more signal;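 further: score merges 667 nm feature emission with signal to noise over triplicate slides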
[9] = target: Luciferin 4-monooxygenase (Photinus pyralis) (UniProt P08659); assay: firefly luciferase enzyme inhibitors, primary screen, biochemical, luminescence, purified enzyme, 2006 set (AID 1141); conditions: SteadyGlo luminescence, 30 min, higher = more signal, called active from +8 up or from −8 down;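 further: cell-free assay with purified firefly luciferase at 100 ng per well in PBS; test concentration not given here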
[10] = test system: Wnt5a (protein binding on small-molecule microarray); assay: Wnt5a binders on small-molecule microarray, primary screen, biophysical, 635/667 nm fluorescence (AID 1142); conditions: 635 nm fluorescence, higher = more signal;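 further: fluorescence read at 667 nm with signal to noise per printed feature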
[11] = cell viability in Huh7 cells, primary screen, cytotoxicity control for HCV replication inhibitor project, CellTiter-Glo luminescence, basal, 48 h (AID 1143); conditions: Huh7 HCV replicon, higher = more signal, called active from +8 up or from −8 down;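 further: Huh7 hepatoma cells carrying a hepatitis C replication reporter with no stimulus; test concentration not given here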
[12] = P. aeruginosa biofilm formation inhibitors, primary screen, PAO1 strain, BacTiter-Glo luminescence, LB-PBS (AID 1144); conditions: 12 h, higher = more signal
[13] = CREB reporter modulators without forskolin, primary screen, cell-based, PC12, CRE-LacZ reporter, unstimulated (AID 1145); conditions: no forskolin, luminescence, 4.5 h, higher = more signal, called active from +8 up or from −8 down
[14] = CREB reporter modulators under forskolin, primary screen, cell-based, PC12, CRE-LacZ reporter, forskolin-stimulated (AID 1146); conditions: luminescence, 4.5 h, higher = more signal, called active from +8 up or from −8 down;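 further: PC12 cells with 6xCRE LacZ reporter stimulated by forskolin 10 µM; beta-galactosidase reporter signal reflecting CREB driven transcription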
[15] = target: Streptavidin (Streptomyces avidinii) (UniProt P22629); assay: streptavidin binders on small-molecule microarray, primary screen, artefact control for SMM compound annotation, biophysical, 635/667 nm fluorescence (AID 1147); conditions: streptavidin binding, higher = more signal;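 further: signal reflects streptavidin binding to arrayed compounds as a control protein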
[16] = small-molecule binders of probe aInhba, primary screen, biochemical, small-molecule microarray, 635/667 nm fluorescence (AID 1148); conditions: higher = more signal;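 further: score merges 667nm spot fluorescence with signal-to-noise for antibody binding to printed compounds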
Torsin-1A (Homo sapiens) [17] = target: Torsin-1A (Homo sapiens) (UniProt O14656); assay: torsin A binders from cell lysate, primary screen, small-molecule microarray, wild-type, 635/667 nm (AID 1149); conditions: COS7 hTOR1A-WT lysate, 635 nm fluorescence, higher = more signal
Torsin-1A (Homo sapiens) [18] = target: Torsin-1A (Homo sapiens) (UniProt O14656); assay: small-molecule binders of mutant TOR1A in lysate, primary screen, cell lysate, small-molecule microarray, COS7 lysate, 635/667 nm fluorescence (AID 1150); conditions: COS7 hTOR1A mutant lysate, 635 nm fluorescence, higher = more signal;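 further: score pools 667 nm emission and signal to noise measuring lysate protein binding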
[19] = test system: Sonic hedgehog protein (Shh); assay: small-molecule binders of Shh protein, primary screen, biochemical, small-molecule microarray, 635/667 nm fluorescence (AID 1151); conditions: small-molecule microarray binding, 635 nm fluorescence; higher = more signal;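 further: Shh protein binding to compounds spotted on small-molecule microarray slides; score combines spot fluorescence intensity with signal-to-noise across triplicate slides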

Fibroblast growth factor 2 (Homo sapiens), sequence (P09038 whole entry, looked up): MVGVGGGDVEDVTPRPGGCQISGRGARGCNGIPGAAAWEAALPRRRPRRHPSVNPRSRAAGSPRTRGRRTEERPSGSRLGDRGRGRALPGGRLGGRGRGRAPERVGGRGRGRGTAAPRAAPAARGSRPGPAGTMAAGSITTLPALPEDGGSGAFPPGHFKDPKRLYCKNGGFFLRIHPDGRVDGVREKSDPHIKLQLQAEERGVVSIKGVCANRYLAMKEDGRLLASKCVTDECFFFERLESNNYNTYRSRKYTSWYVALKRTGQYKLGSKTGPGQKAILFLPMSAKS
Torsin-1A (Homo sapiens), sequence (O14656 whole entry, looked up): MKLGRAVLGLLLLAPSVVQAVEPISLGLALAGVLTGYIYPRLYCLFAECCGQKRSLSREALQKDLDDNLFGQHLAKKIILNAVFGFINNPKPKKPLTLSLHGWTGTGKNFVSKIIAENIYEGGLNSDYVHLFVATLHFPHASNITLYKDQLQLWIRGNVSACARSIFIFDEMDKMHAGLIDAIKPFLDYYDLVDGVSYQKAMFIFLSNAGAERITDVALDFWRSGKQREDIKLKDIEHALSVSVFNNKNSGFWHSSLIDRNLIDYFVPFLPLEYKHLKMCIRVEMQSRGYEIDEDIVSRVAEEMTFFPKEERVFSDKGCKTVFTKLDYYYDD
Focal adhesion kinase 1 (Homo sapiens), sequence (Q05397 whole entry, looked up): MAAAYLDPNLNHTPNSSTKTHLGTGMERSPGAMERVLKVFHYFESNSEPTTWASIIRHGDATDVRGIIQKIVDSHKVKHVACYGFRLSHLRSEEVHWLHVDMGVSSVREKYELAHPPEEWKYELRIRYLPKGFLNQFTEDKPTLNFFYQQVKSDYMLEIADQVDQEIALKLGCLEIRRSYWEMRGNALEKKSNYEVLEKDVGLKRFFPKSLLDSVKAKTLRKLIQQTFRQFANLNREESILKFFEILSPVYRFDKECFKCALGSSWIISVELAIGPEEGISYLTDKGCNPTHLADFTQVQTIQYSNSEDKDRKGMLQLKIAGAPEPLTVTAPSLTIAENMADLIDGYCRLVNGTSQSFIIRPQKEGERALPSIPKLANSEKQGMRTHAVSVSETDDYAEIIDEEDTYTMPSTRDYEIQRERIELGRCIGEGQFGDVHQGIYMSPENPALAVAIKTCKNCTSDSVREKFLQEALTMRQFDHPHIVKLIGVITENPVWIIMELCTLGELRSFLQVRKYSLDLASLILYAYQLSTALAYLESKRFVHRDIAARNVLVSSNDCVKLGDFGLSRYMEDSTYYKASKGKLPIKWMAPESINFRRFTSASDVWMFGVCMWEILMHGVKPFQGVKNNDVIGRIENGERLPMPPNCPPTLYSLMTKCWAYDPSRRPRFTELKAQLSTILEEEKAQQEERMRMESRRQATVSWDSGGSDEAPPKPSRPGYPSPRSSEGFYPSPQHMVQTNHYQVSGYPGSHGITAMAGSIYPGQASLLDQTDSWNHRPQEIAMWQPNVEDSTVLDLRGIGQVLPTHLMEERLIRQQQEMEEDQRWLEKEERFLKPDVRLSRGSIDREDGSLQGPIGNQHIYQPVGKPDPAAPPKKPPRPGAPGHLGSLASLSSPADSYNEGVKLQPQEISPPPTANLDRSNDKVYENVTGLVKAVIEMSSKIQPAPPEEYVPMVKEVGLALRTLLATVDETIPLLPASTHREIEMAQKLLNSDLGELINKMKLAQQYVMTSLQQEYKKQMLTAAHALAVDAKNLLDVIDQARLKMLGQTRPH
Follistatin (Homo sapiens), sequence (P19883 whole entry, looked up): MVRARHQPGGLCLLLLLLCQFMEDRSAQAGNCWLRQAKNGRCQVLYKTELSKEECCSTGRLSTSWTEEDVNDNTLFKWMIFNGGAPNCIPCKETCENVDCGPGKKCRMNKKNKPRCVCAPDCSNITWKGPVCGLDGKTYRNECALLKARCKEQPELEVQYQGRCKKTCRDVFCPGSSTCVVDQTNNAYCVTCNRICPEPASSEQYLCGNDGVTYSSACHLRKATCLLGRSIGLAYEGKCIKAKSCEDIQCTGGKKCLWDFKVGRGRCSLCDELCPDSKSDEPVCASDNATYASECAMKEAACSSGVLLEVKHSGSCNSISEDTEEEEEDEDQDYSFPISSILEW
Luciferin 4-monooxygenase (Photinus pyralis), sequence (P08659 whole entry, looked up): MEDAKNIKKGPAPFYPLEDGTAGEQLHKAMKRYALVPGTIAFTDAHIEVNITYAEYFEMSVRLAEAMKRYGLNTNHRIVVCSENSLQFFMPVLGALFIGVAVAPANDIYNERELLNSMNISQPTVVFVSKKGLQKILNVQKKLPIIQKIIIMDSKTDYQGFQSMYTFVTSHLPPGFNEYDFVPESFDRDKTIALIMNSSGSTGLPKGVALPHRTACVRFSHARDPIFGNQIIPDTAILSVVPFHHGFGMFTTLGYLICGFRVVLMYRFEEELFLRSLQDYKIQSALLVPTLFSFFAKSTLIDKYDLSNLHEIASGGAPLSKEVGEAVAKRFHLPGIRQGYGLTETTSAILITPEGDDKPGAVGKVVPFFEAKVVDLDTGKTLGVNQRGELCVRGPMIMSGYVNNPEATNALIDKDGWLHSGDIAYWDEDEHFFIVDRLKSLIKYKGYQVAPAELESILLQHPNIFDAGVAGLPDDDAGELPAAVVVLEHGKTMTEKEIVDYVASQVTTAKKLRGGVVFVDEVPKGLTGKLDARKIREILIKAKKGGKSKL
Streptavidin (Streptomyces avidinii), sequence (P22629 whole entry, looked up): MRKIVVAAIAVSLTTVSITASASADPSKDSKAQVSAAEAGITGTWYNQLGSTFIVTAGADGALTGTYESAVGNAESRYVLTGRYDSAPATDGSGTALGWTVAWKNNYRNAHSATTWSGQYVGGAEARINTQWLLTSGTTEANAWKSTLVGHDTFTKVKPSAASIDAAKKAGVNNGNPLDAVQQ

SMILES	composite z-score [1]	composite z-score [2]	composite z-score [3]	composite z-score [4]	composite z-score [5]	composite z-score [6]	z-score [7]	composite z-score (Lefty1)	composite z-score [8]	z-score [9]	composite z-score [10]	z-score [11]	z-score [12]	z-score [13]	z-score [14]	composite z-score [15]	composite z-score [16]	composite z-score (Torsin-1A (Homo sapiens) [17])	composite z-score (Torsin-1A (Homo sapiens) [18])	composite z-score [19]
COc1ccc(CC[C@H](O)c2cccc(OCC(=O)OC(C)(C)C)c2)cc1	0.697	1.01	0.464	1.04	1.02	0.625	0.383	1.01	0.906	0.275 (inactive)	0.42	-3.93 (inactive)	-0.0717 (inactive)	0.595 (inactive)	-0.251 (inactive)	1.77	0.156	0.584	0.977	1.37
COC(=O)[C@@]1(Cc2ccc(OC)cc2)[C@H]2c3cc(C(=O)N(C)C)n(Cc4ccsc4Br)c3C[C@H]2CN1C(=O)c1ccccc1	1.74	1.09	0.957	0.862	-0.244	-0.29	0.292	-0.538	0.669	1.05 (inactive)	0.286	-0.21 (inactive)	0.00572 (inactive)	0.597 (inactive)	0.217 (inactive)	0.705	0.571	-0.0008	0.808	0.105
CN(C)C(=O)[C@@]1(CCS(=O)(=O)c2ccccc2)N=C(c2ccc(OCCCO)cc2)O[C@H]1c1ccccc1N=[N+]=[N-]	0.838	1.25	0.601	1	1.1	0.58	0.371	0.267	0.371	-11 (active)	1	-3.2 (inactive)	1.75 (inactive)	0.447 (inactive)	-1.37 (inactive)	1.82	0.0569	0.155	0.797	-0.337
C=CC[C@]1(C(=O)N(C)C)COC(c2ccc(OCCCO)cc2)=N1	3.41	1.09	0.268	-0.744	0.517	0.982	-0.392	-0.26	0.615	-2.7 (inactive)	1.07	-1.88 (inactive)	-1.15 (inactive)	2.5 (inactive)	-1.45 (inactive)	2.12	0.3	0.577	1.85	-0.174
CCCCC(=C=CC[C@@H](O)c1ccc(OCCO)cc1)C[C@@H](O)c1ccccn1	-0.0662	0.731	0.178	0.141	1.22	0.611	0.176	1.47	-0.146	-1.12 (inactive)	0.158	-1.31 (inactive)	0.412 (inactive)	14.6 (active)	-0.0387 (inactive)	-0.0544	0.0569	0.634	0.51	1.48
CCCC[C@@H]1C[C@H]1[C@@H](NC(=O)Cc1ccccc1)c1ccc(Cl)cc1	1.84	1.18	1.53	1.02	0.841	-0.272	-2.79	-0.297	1.25	0.957 (inactive)	0.545	-3.44 (inactive)	1.19 (inactive)	0.962 (inactive)	0.56 (inactive)	2.32	-0.0002	0.578	0.311	-0.22
CCCCCCc1nc(-c2ccc(OC)nc2)cc2c1[Si](C(C)C)(C(C)C)OC2	-0.102	-0.493	-0.206	-0.137	-0.0974	-0.206	-1.46	-0.0037	-0.218	0.997 (inactive)	-0.446	-3.35 (inactive)	-0.757 (inactive)	-0.36 (inactive)	-0.565 (inactive)	0.151	-0.0963	-0.734	0.706	-0.0247
C/C=C/CN(C(=O)C#Cc1ccccc1)[C@H](CO[Si](C)(C)C(C)(C)C)c1ccccc1	-1.73	-0.0136	-0.1	-2.12	-1.52	-1.25	0.2	-0.977	-1.7	-0.178 (inactive)	-0.515	-4.31 (inactive)	1.09 (inactive)	1.94 (inactive)	-0.757 (inactive)	-1.06	-0.353	-0.724	-0.841	0.248
[N-]=[N+]=NCc1ccccc1[C@@H]1OC(c2ccc(OCCCO)cc2)=N[C@]1(Cc1ccccc1)C(=O)NCc1ccccc1	0.491	1.18	1.11	0.734	0.846	-0.0705	0.012	-0.0948	1.03	0.294 (inactive)	0.609	-2.86 (inactive)	-0.338 (inactive)	-0.585 (inactive)	0.0071 (inactive)	1.24	-0.0267	0.823	1.1	-0.471
CCCC[C@@H](O)C1=C(COC)Cn2c(=O)n(-c3ccccc3)c(=O)n2[C@H]1CO	0.0209	-0.155	-0.109	0.894	-0.266	0.0646	-0.239	-0.0726	0.858	-1.65 (inactive)	-0.296	-0.915 (inactive)	-0.313 (inactive)	-0.0487 (inactive)	-1.11 (inactive)	-0.538	-0.128	-0.527	-0.577	0.223
